Where two headings read alike, the source gives them in different places. The campaign covered roughly 3,300 compounds. About 95 (3%) showed an effect of 50% or more. For the sample, strong results were picked, then their nearest neighbours and some compounds at random.
Tested on: HCoV-229E
Design: species or system Huh-7; HTS, protection from HCoV-229E induced cell death, luminescent cell viability (CellCounting-Lite 2.0), inhibition rate
Details: 24 h post infection, 1 h compound pre-incubation, 10 µM, inhibitor

SMILES	229E Inhibition rate [%]	229E Inhibition rate (229E Inhibition rate, 24 h) [%]
CC1(C)CCC2(CO)C(=C3C=CC4C5(C)CCC(OC6OC(COC7OC(CO)C(O)C(O)C7O)C(OC7OC(CO)C(O)C(O)C7O)C(O)C6O)CC5C(C)(CO)CC4(C)C3(C)CC2O)C1 (stereo not shown) [Clinodiside A]	8.8	
COC(=O)Cc1c[nH]c2ccccc12 [Methyl 2-(1H-indol-3-yl)acetate]	38.3	
COc1c(/C=C/C(=O)c2ccc(O)cc2)ccc(O)c1O [Licochalcone B]	25.4	
COc1cc(O)ccc1/C=C/C(=O)c1ccc(O)cc1 [Echinatin]	0	
C=C(C)[C@H](C)c1cc(/C=C/C(=O)c2ccc(O)cc2)c(OC)cc1O [Licochalcone E]	61.6	
CC1=C(O)C(=O)C(C)O1 (stereo not shown) [Furaneol]	17.8	
COc1cc2c(cc1OC)[C@@H](Cc1ccc(Oc3cc(C[C@@H]4c5cc(OC)c(OC)cc5CCN4C)ccc3O)cc1)N(C)CC2 [Dauricine]	3.6	
O=C(/C=C/c1ccc(O)c(O)c1)OC[C@@H](O)CO[C@@H]1O[C@H](CO)[C@@H](O)[C@H](O)[C@H]1O [Regaloside C]	52.3	
O=C(/C=C/c1ccc(O)c(O)c1)c1ccc(O[C@@H]2O[C@H](CO)[C@@H](O)[C@H](O)[C@H]2O)c(O)c1O [Marein]	17.9	
O=C(/C=C/c1ccc(O)c(O)c1)OC[C@H]1O[C@@H](OCCc2ccc(O)c(O)c2)[C@H](O)[C@@H](O)[C@@H]1O [Calceolarioside B]	10.8	
Cc1cn([C@@H]2O[C@H](CO)[C@@H](O)[C@H]2O)c(=O)[nH]c1=O [5-Methyluridine]	14.9	
CC(C)c1cc2c(c(O)c1O)[C@@]13CCCC(C)(C)[C@@H]1[C@H](OC3=O)[C@H]2O [Rosmanol]	0	
CC1NC(=O)CNC1=O (stereo not shown) [Cyclo(Ala-Gly)]	39.9	
CCCCCCCCCCCCCCCCC(C(=O)O)C(O)(CC(=O)O)C(=O)O (stereo not shown) [Agaric acid]	18.4	
CN[C@@H](C)[C@H]1[C@H](O)C[C@@]2(C)[C@@H]3CC[C@H]4C(C)(C)[C@@H](NC)CC[C@@]45C[C@@]35CC[C@]12C [Cyclovirobuxine D]	55.2	
CC(C)(O)[C@H]1CC[C@@](C)([C@H]2[C@@H](O)C[C@@]3(C)[C@@H]4C[C@H](O)[C@H]5C(C)(C)[C@@H](O)CC[C@@]56C[C@@]46CC[C@]23C)O1 [Cyclogalegenin]	12.6	
CC(C)(O)[C@@H]1CC[C@](C)([C@H]2[C@@H](O)C[C@@]3(C)[C@@H]4C[C@H](O)[C@H]5C(C)(C)[C@@H](O)CC[C@@]56C[C@@]46CC[C@]23C)O1 [Cycloastragenol]	8.6	
CC(O)CC(=O)O (stereo not shown) [3-Hydroxybutyric acid]	11.2	
C/C=C(/C)C(=O)O[C@H]1c2cc(OC)c(OC)c(OC)c2-c2c(cc(OC)c(OC)c2OC)C[C@H](C)[C@]1(C)O [Angeloylgomisin Q]	42.2	
COc1cc2c(c(OC)c1OC)-c1c(cc3c(c1OC)OCO3)C[C@H](C)[C@H](C)C2 [Gomisin N]		42.9

SMILES	229E Inhibition rate [%]	229E Inhibition rate (229E Inhibition rate, 24 h) [%]
COc1ccc2c(c1OC)CC1c3c(cc4c(c3-2)OCO4)CCN1C (stereo not shown) [Crebanine]	62.7	
CN1CCc2cc3c(c4c2C1Cc1ccccc1-4)OCO3 (stereo not shown) [Roemerine]	25.9	
COc1cc2c(c(OC)c1OC)-c1c(cc3c(c1O)OCO3)C[C@H](C)[C@@H](C)C2 [Gomisin M2]	19.3	
COc1cc2c(c(OC)c1OC)-c1c(cc3c(c1OC)OCO3)C[C@H](C)[C@@](C)(O)C2 [Schisandrol B]	7.8	
COc1cc2c(cc1OC)-c1c(OC)c(OC)cc3c1[C@H](C2)N(C)CC3 [Glaucine]	14.2	
C/C=C(/C)C(=O)O[C@H]1c2cc(OC)c(OC)c(OC)c2-c2c(cc3c(c2OC)OCO3)C[C@H](C)[C@]1(C)O [Schisantherin B]	54.7	
COc1cc2c(c(OC)c1OC)-c1c(cc(OC)c(OC)c1OC)C[C@H](C)[C@H](C)C2 [Schisandrin A]	35.1	
COc1cc2c(c(OC)c1OC)-c1c(cc3c(c1OC)OCO3)C[C@H](C)[C@H](C)C2 [Schisandrin B]		56.2
C/C=C(\C)C(=O)O[C@@H]1c2cc(OC)c(OC)c(OC)c2-c2c(cc3c(c2OC)OCO3)C[C@H](C)[C@@]1(C)O [Tigloylgomisin P]	40.2	
COc1c2c(cc3c1-c1c(cc4c(c1OC)OCO4)C[C@H](C)[C@H](C)C3)OCO2 [Schisandrin C]	52.7	
COC(=O)/C=C/c1ccc(O)cc1 [Methyl p-coumarate]		15.5
COC(=O)C1=CO[C@@H](O[C@@H]2O[C@H](CO)[C@@H](O)[C@H](O)[C@H]2O)[C@H]2[C@@H]1C=C[C@@]2(O)CO [Gardenoside]	10.6	
CCCCCCCCCCCCCCCC(=O)OC[C@H](CO)OC(=O)CCCCCCCCCCCCCCC [1,2-Dipalmitoyl-sn-glycerol]	6	
COC(=O)C1=CO[C@@H](O[C@@H]2O[C@H](CO)[C@@H](O)[C@H](O)[C@H]2O)[C@@H]2[C@@H](C)CC(=O)[C@]12O [Hastatoside]	0	
C[C@H](CC(=O)O)[C@H]1CC[C@H]2[C@@H]3[C@H](O)C[C@@H]4C[C@H](O)CC[C@]4(C)[C@H]3C[C@H](O)[C@]12C [Norcholic acid]	0	
Cc1cccc(CC(=O)O)c1 [m-Tolylacetic acid]	18.9	
O=C1O[C@H]([C@@H](O)CO)C(O)=C1O [L-Ascorbic acid]		17.7
OC[C@H]1O[C@H](OC[C@H]2O[C@H](OC[C@H]3O[C@H](O[C@]4(CO)O[C@H](CO)[C@@H](O)[C@@H]4O)[C@H](O)[C@@H](O)[C@@H]3O)[C@H](O)[C@@H](O)[C@H]2O)[C@H](O)[C@@H](O)[C@H]1O [Stachyose (tetrahydrate)]	43.8	
OC[C@H]1O[C@@](CO)(O[C@H]2O[C@H](CO[C@@H]3O[C@H](CO)[C@@H](O)[C@H](O)[C@H]3O)[C@@H](O)[C@H](O)[C@H]2O)[C@@H](O)[C@@H]1O [Gentianose]	0	
OC[C@H]1O[C@H](OC[C@H]2O[C@H](O[C@]3(CO)O[C@H](CO)[C@@H](O)[C@@H]3O)[C@H](O)[C@@H](O)[C@@H]2O)[C@H](O)[C@@H](O)[C@H]1O [Raffinose]	52.1	

From paper PMC12431657, “Discovery and mechanistic insights of dibenzoylmethane as a broad spectrum inhibitor of coronavirus” (PLOS Pathogens, 2025)
